Measured values taken from PubChem BioAssay (EPA / NIEHS).
Results filed as inconclusive are left out. Calls of active or inactive are those of the source. How the source made its calls: active means hit-call score of the fitted dose curve at least 0.9, where 1 is the maximum; inconclusive means response in the unintended direction; inactive means score below 0.9.

Assay: ATG_XTT_Cytotoxicity: Cytotoxicity Assessment in the Attagene TRANS-FACTORIAL HepG2 Assay (AID 2283584);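 on AC50: cells exposed to compound for 24 h before reading; active means loss of viability signal versus DMSO baseline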
Outline: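 HepG2 human liver cells, transiently transfected with multiple GAL4-UAS reporter units, were dosed and read at 24 h by XTT as cell number. Loss of signal was fitted relative to DMSO negative control baseline.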

Compound | outcome | AC50
c1cc[c]([Sb]([c]2ccccc2)[c]2ccccc2)cc1 | inactive | 
Oc1c(Br)cc(Br)cc1Br | inactive | 
CCCCCCCCCCCCOS(=O)(=O)O | inactive | 
CN(N=O)c1ccc([N+](=O)[O-])cc1 | inactive | 
CC[N+](CC)(CC)CC | inactive | 
CN(C)CCN(C)C | inactive | 
Cc1ccc2nc3sc(=O)sc3nc2c1 | inactive | 
ClCCN1CCOCC1 | inactive | 
CCCSP(=S)(OCC)Oc1ccc(Cl)cc1Cl (stereo unspecified) | inactive | 
OC(Cc1ccccc1Cl)(Cn1[nH]cnc1=S)C1(Cl)CC1 (stereo unspecified) | inactive | 
CNC(=O)N(C)c1nc2ccccc2s1 | inactive | 
CC(C)(c1ccc(O)c(-c2ccccc2)c1)c1ccc(O)c(-c2ccccc2)c1 |  | 22.2 µM (active)
Cc1cccc(OP(=O)(Oc2cccc(C)c2)Oc2cccc(C)c2)c1 | inactive | 
CN(CCCC(O)c1cccnc1)N=O (stereo unspecified) | inactive | 
O=c1nc(O)n(Cl)c(=O)n1Cl | inactive | 
CC(c1ccccc1)(c1ccc(O)cc1)c1ccc(O)cc1 |  | 40.4 µM (active)
CCOP(=S)(OCC)SCS(=O)(=O)C(C)(C)C | inactive | 
CCCCC(CC)COC(=O)Cl (stereo unspecified) | inactive | 

Compound | outcome | AC50
COCC(=O)N(c1c(C)cccc1C)[C@H](C)C(=O)OC | inactive | 
BrCC(Br)c1ccccc1 (stereo unspecified) | inactive | 
Nc1ccc(N)cc1 | inactive | 
C1CCC(C2CCCCC2)CC1 | inactive | 
CC(C)(COCC1CO1)COCC1CO1 (stereo unspecified) | inactive | 
CCCSP(=S)(OCC)Oc1ccc(SC)cc1 (stereo unspecified) | inactive | 
Oc1cccc(-c2ccccc2)c1 | inactive | 
NNCCO | inactive | 
C[C@]12CC[C@@H](O)C[C@@H]1CC[C@@H]1[C@@H]2CC[C@]2(C)C(=O)CC[C@@H]12 | inactive | 
Cc1cc(Cl)ccc1N | inactive | 
COc1nn(C(=O)NS(=O)(=O)c2ccccc2OC(F)(F)F)c(=O)n1C | inactive | 
O=S(=O)(C(Cl)(Cl)Cl)C(Cl)(Cl)Cl |  | 36.7 µM (active)
CC(C)N(C(=O)CCl)c1ccccc1 |  | 31.2 µM (active)
ClCc1ccccc1CCl | inactive | 
NC(=O)c1ccc(N)nc1 | inactive | 
Fc1cccc(Cl)c1CCl | inactive | 
C=C(C)C(=O)OCCCCOC(=O)C(=C)C | inactive | 
OC(Cc1ccccc1Cl)(Cn1cncn1)C1(Cl)CC1 (stereo unspecified) | inactive | 
